Reference: the supplement of paper PMC3334620
The full ranking holds about 33,000 sequences; the median of “E-score (-0.5 to 0.5)” is about -0.012, and the highest 2% start at about 0.29. This excerpt belongs to a sample that is enriched for the highest values.

The sequences below were run against T1, Ybr033w (UniProt P38073) (assay: PBM E-score (8-mer binding enrichment) (E-score (-0.5 to 0.5)); higher = stronger / more preferred TF binding). Conditions: protein concentration: 200 nM; construct: GST-full length.
T1 sequence: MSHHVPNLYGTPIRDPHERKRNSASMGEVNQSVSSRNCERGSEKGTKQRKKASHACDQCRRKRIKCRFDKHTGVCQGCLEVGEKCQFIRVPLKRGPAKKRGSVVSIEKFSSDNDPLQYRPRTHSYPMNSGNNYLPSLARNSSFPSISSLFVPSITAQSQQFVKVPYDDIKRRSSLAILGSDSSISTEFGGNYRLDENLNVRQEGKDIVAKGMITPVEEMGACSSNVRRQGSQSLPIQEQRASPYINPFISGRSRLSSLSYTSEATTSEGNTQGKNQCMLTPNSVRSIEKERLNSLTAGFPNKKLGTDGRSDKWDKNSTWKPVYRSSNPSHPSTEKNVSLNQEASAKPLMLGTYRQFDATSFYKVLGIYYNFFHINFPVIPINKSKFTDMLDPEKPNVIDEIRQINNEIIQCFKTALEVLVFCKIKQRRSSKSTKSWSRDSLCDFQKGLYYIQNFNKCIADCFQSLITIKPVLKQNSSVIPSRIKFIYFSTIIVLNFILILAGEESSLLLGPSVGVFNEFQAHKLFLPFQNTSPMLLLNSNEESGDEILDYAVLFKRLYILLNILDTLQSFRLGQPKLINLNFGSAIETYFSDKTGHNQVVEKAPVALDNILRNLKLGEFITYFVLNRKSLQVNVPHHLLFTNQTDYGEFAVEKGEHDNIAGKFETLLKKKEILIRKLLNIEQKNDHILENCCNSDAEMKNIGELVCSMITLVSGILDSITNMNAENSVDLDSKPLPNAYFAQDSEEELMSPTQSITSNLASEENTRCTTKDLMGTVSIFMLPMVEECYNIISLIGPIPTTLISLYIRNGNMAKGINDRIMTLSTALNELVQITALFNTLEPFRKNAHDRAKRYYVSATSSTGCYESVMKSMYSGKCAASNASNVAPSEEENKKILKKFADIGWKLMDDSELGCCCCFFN
Experimental: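 Universal 'all 10-mer' protein binding microarrays (Agilent AMADID 015681) probed with GST-tagged S. cerevisiae TFs (full-length or DBD) made by in vitro transcription/translation (PURExpress), about 100-200 nM. Bound TF was detected with fluorescent anti-GST. Each ungapped 8-mer (which stands for itself and its reverse complement) is scored by the PBM enrichment score (E-score), a modified Wilcoxon-Mann-Whitney statistic from -0.5 to +0.5, computed with the Universal PBM Analysis Suite. Scale: above 0.35 generally sequence-specific binding.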

Sequence	PBM E-score
AAAGTCTA	-0.00319
GATGTCAA	0.0645
AAGTTATT	0.3
CGAATTAC	0.135
ATTAACTA	0.181
ATAACAAT	0.165
AGGAATAA	0.364
AGATCAAA	0.111
ATCGACAC	-0.0724
AGGATGCC	-0.102
ACTAGTCT	-0.0233
CTGGATTA	0.309
CTAATTCC	0.0934
AAACTTCC	0.068
AGATGAAC	0.131
AATAAATT	0.314
CCAGGAAC	-0.103
ACTCCCCT	-0.002
GATCTATA	0.157
ATGTATTA	0.293
CTATTTAA	0.022
AAATGTTC	0.346
ACGGGAGT	0.0679
GGGATCAA	0.242
AATATAAG	0.295

Sequence	PBM E-score
GCCCTCTA	-0.176
CACAGCCA	-0.174
AAGTTATG	0.206
ACACACAT	0.117
ACACTGGG	-0.161
AATACTTC	0.21
AGCTCTGA	-0.0863
AGTCACCG	-0.104
AATTAGCG	0.161
GAATTTCC	0.343
ACGGAAAG	0.0247
GGACGCGA	-0.0773
CCGGAAGC	0.0751
ATTAGATA	0.222
CCTCGTAA	-0.0544
GTATATTA	0.257
AGTTGCGG	0.0698
ACTGCAGC	-0.136
AAATTAAC	0.251
AAAAAGCG	0.112
CGTTCTAC	0.00885
AAAATCAG	0.188
AAAAAGTT	0.314
GAGGCCTC	-0.37
AAGTTTAA	0.139

Sequence	PBM E-score
TAAGATAA	-0.0896
AATACTCC	0.0328
AACTATAG	0.104
CTGCTCTC	-0.153
AATTATAA	0.253
AAGTGAAA	0.29
CACCAGTC	-0.196
ATATTTTA	0.3
CATTGGGC	-0.222
CCATATTA	0.146
CATATCAG	0.0658
GGGACCCC	-0.33
AAGATAAA	0.257
TAGAATAA	0.205
GTAATATA	0.299
GGATAATA	0.349
TATTTGGA	0.082
ACAGTCGT	-0.164
CAGTGCCG	-0.105
CTTGAATA	0.155
TCCCTACA	-0.0308
GGCTCTAC	-0.185
ACCCTACT	0.0025
GCTTATAA	0.147
AAGATAAC	0.0702

Sequence	PBM E-score
GATAAATC	0.304
AATGATCC	0.421
AGTGGTCG	-0.159
CGCCAGAG	-0.045
CAATGACG	-0.158
ATATCCAT	0.196
AAAAGTTG	0.133
CATCTCAA	0.119
AATAGGAC	0.0355
GCAATATA	0.123
AATTAATT	0.214
ACTATCAT	0.242
GTGGAAAA	0.298
AAAAAACA	0.242
AATATTAG	0.228
AATATTGT	0.298
AATGCGAG	0.291
AATTTCCG	0.325
ATATTTTC	0.342
ATTTTTTG	0.274
GGAATATA	0.291
ACGACCAT	-0.108
ACGGTATG	-0.0502
CAAATAAA	0.2
GTCTGAGA	-0.163

Sequence	PBM E-score
TATACTGA	0.351
AAATTTTA	0.171
AAAATACC	0.315
AGGAACAA	0.402
CATTGAAA	0.29
AAATTTCC	0.258
AGTATTCC	0.161
ATTAAACG	0.27
TCGGGAAA	0.253
ATTCTCCA	0.175
ATGAAGAG	0.0478
ACTTATGA	0.171
AATGATCT	0.157
ATGTTCAG	-0.137
AATATTCG	0.161
GAAAGCGA	0.101
AAAAATAA	0.275
GCTATTTA	0.132
CAGGAAAA	0.387
AAGGGGAT	-0.0478
CCACAGGC	-0.336
ACTTAATC	0.275
CCGACTCC	-0.185
CCTAAAAG	-0.226
TAATTTCA	0.289

Sequence	PBM E-score
CTGTTGCC	-0.136
TCCACACA	0.111
CAATAATA	0.292
AGCGTCCA	-0.13
AATCTAGT	0.214
GAATTTAA	0.0723
AACTACTC	0.119
CTAATCCC	-0.0661
CTATTCCA	0.17
ATCCCAAC	0.079
CTTTTATC	0.232
TAATAAAA	0.365
AACTAAAG	0.231
AAGAAAAA	0.258
AATAATTG	0.256
TTAACGAA	0.296
AATTTAGG	0.229
ATGGAAAT	0.175
GTGTTTGA	0.191
CCTGAGAC	-0.235
GGGATAAC	0.00039
GACTACTA	0.122
CAGATATG	-0.0501
CGATCTAC	-0.0159
ATTAGAGA	0.115

Sequence	PBM E-score
GAAATCCA	0.108
AAGTTAAT	0.315
AACCAAAT	0.228
ATTATTCA	0.231
GAAAAACC	0.386
AGGATTCA	0.114
AATAGGAT	0.295
CAAGATTA	0.185
TATGTTAA	0.238
ATAATCCA	0.327
TCAGAGCA	-0.114
AAATAACA	0.11
AGGTGGAC	-0.104
CAATTATG	0.08
AATACATG	0.222
CCTACTTC	-0.0544
ACTCCTCA	-0.135
CAATTTCC	0.195
ACGAGGAC	-0.181
CAAAATAC	0.217
ATAATTTC	0.314
CAAGAGGC	-0.144
GCTGCAGA	-0.101
GAGGAAAA	0.199
ATGCCCGA	-0.106

Sequence	PBM E-score
AACACTCA	0.13
AAATCGGC	-0.158
CTCATCAG	0.0236
AAAGTGAA	0.164
ACCAACAC	-0.0108
GTAAGTCA	0.0193
AGGAAAAC	0.12
AAATAGAC	0.101
CTGGTGCA	-0.31
CATTTCGG	-0.0324
GAATAACA	0.367
CGCATAAA	0.297
ACTAAATA	0.322
GTAGGACA	0.012
AGGTTACC	0.0897
CCGTTGCG	-0.192
ATGGATAA	0.259
AAATATCA	0.252
ATATTCCG	0.428
TCACTAGA	0.12
ATTTCCGG	0.298
ATGAACTC	0.0731
CGGGGGAG	-0.329
GACTGTTA	0.0926
ATCTTTTA	0.236

Sequence	PBM E-score
AATATTGA	0.329
ATCTCATG	0.0775
GTAATTAA	0.105
ATCCACAT	0.224
ATTGTTTC	0.199
ATAATCGG	0.162
GATAGGAC	-0.188
CTCGCAAC	-0.052
CAGTGCAG	-0.0894
AATTTTGT	0.215
AAATTAAA	0.339
AATGTCAA	0.00312
ATAATCTA	0.294
CCGAATAG	0.0196
GATACTGA	0.0886
CTGCGTGA	0.0319
ATATGCAT	0.02
CGAGAGAC	-0.188
ACTTACCC	0.114
AGTGTTGC	0.0949
TCGATAAA	0.167
GATAAAGC	0.159
CACTTTTC	0.255
CTGGTCCA	-0.17
AGATAAAA	0.286

Sequence	PBM E-score
AAAATGAA	0.081
AGGATCAC	-0.0786
CGCAGGGA	-0.202
GCTTGAAA	0.0485
ATACCTAA	0.316
CGCTGCAG	-0.12
ATCTATCA	0.302
AAATTCTA	0.217
AAAAACAA	0.321
TGAAGAAA	0.134
ATGCGTGG	-0.346
CCGGATGA	0.289
ATGCGACA	0.0689
AATGAAAT	0.282
ATTTGTTA	0.185
CTGTGAGC	-0.0445
GGCCATTA	0.0667
CAATGCTA	0.115
AAAAATTT	0.283
CTAGAGAC	-0.0751
ACAATACT	0.219
ACCTTTAA	0.126
ACGAATAT	0.295
ACAGAAGA	0.0639
CGGGATTC	-0.0497

Sequence	PBM E-score
CCTAATAA	-0.0059
AATAAATC	0.263
AGTAATAC	0.222
GGCTGAGA	-0.171
ACAGCTGC	-0.0919
ACGATTAA	0.141
AACTAATA	0.298
AAACTGCA	0.146
ACAAAGAC	0.0319
CTTTTCCC	0.0333
GGGAATAC	-0.0369
AATTCCGC	0.172
TCTGGGAA	-0.0142
CTAGCATA	0.137
TCACGCCA	-0.081
GAATTACC	0.139
CAGCACTC	0.0472
ACTAATTA	0.281
GGATTAAC	0.441
AGAACCGC	0.096
ATTTTATC	0.325
AGCTAAGG	-0.119
TATTGGCA	0.0828
TCCCACGA	0.0793
AAAGAGAC	-0.0019

Sequence	PBM E-score
CAATATAG	0.115
GCAATTTA	0.307
ACATTGCG	0.0729
TAAAATAA	0.261
GAATATTA	0.315
TTAAAAAA	0.306
ATAATCAG	0.092
ACTGCCAT	0.00233
CAATTTCA	0.0349
CTGATAAG	0.126
GTGATAAA	0.102
AAACTGGA	0.0838
AGATTTTC	0.322
ATTGCCAA	-0.00029
AATAATAG	0.202
ATGATTCA	0.127
AGCTGACA	-0.103
CTGGGAAA	0.135
CAGTCACG	-0.248
GATATTCA	0.12
TACAGATA	0.291
GTTATGGA	0.108
CAGCCGTC	-0.0893
AAATTCCA	0.258
TTAGTAAA	0.301

Sequence	PBM E-score
ACGGACGT	-0.144
CATACCCG	-0.165
AATAGTAA	0.239
ATTAAGCC	0.0562
TAATATCA	0.319
AATACTCA	0.229
CATTGATC	0.236
ACAACCAT	0.297
ACATAATC	0.205
AAACCAAT	0.272
CGTTAATC	0.248
TCGAATAA	0.193
TATTAATA	0.101
AGAGTCTA	-0.16
GAATAAAA	0.207
AAATTTAA	0.29
AGATTAAC	0.199
AATTTATA	0.257
CTTCATTA	0.291
CCCATCCC	-0.23
TAGCTTGA	-0.0114
CAACCACA	0.0032
ACCATCTC	-0.0025
GAAGATTA	0.366
CAGTCTAG	-0.137

Sequence	PBM E-score
TCGAACAA	0.138
AATATTCT	0.248
CGGGATTA	0.312
GTTCCTAA	0.125
ATATTAAA	0.355
AATCGAAG	0.108
ATGAACTA	0.303
ATATAGGG	-0.00433
CAACCGAC	0.107
CACCTTAC	-0.00385
AAAATGAT	0.369
CATGTTCC	0.0191
AATTAAAT	0.276
ATTGAAAG	0.111
CGGAAAGA	-0.0353
TGCTACCA	-0.0533
ATTTTCCA	0.361
AGTTCTAC	0.0539
CACAATTC	0.16
ACAAATAA	0.265
ATTGTTTA	0.296
ACTAGATC	-0.0476
